Potency and outcome data for nine molecules are collected here from PubChem BioAssay (Tox21).

Several values for one entry are separate records, joined by “and”; a condition that tells them apart may be missing. Equal values may be shown once. Records with an inconclusive call do not appear. Some compounds were tested as several samples or in several runs, with calls that do not always agree. Activity calls are given as the source filed them. Unless noted, the call rests on the fitted dose curve; in most records, active means well fitted curve in the direction sought with a large enough effect in the repeat runs; inconclusive means weak or mixed curves; inactive means no such curve, though single readings can be large; an effect the other way counts as inactive or inconclusive.

The nature of assay [1]: qHTS assay for small molecule agonists of the p53 signaling pathway (AID 651631; calls by dose curve; further: nearly all actives have a fitted effect of over 15% in size; further: potency means the concentration at half of the fitted maximal effect). The essentials:
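p53RE-bla HCT-116 cells; compounds 16 h, 37 °C; LiveBLAzer B/G FRET substrate 2 h RT; fluorescence intensity read-out, qHTS format.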

Assay [2] in a line: qHTS assay for small molecule disruptors of the mitochondrial membrane potential - cell viability (AID 720634; calls by dose curve; further: nearly all actives have a fitted effect of over 20% in size; further: potency means the concentration at half of the fitted maximal effect). The essentials: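 After overnight attachment at 37 C, HepG2 cells received compound or DMSO vehicle for 1 hr. Viability is then taken from ATP-driven luminescence following a 30 min room-temperature CellTiter-Glo step.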
The nature of assay [3]: qHTS assay for small molecule disruptors of the mitochondrial membrane potential (AID 720635). Further: potency means the concentration at half of the fitted maximal effect. The method, boiled down:
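HepG2 cells (2,000/well) attached overnight at 37C, then took compound for 1 hr at 37C, 5% CO2. Mito-MPS dye was added for 30 min; fluorescence was read at 490/535 nm (monomers) and 540/590 nm (aggregates).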

The nature of assay [4]: qHTS assay to test for compound auto fluorescence at 590 nm (red) in HepG2 cells (AID 720674). The method, boiled down: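 Rose Bengal sodium served as the red fluorophore standard. HepG2 monolayers (overnight attachment, MEM with 10% FBS) were exposed to test compounds for 1 hr at 37 C and read at Ex 540/Em 590 nm.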
A short description of assay [5]: qHTS assay to test for compound auto fluorescence at 535 nm (green) in HepG2 cells (AID 720675).
Assay [6] in a line: qHTS assay to test for compound auto fluorescence at 460 nm (blue) in HEK293 cells (AID 720678). The method, boiled down:
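Blue read-out at excitation 405 nm and emission 460 nm follows overnight compound exposure of HEK293 cells at 37C in 5% CO2. Activity is given as auto fluorescence equivalency to triamterene.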

Assay [7] in a line: qHTS assay to test for compound auto fluorescence at 590 nm (red) in HEK293 cells (AID 720679). The essentials:
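Red channel, Ex/Em 540/590nm; signal expressed as equivalency to Rose Bengal sodium. HEK293, 2,000 cells/well, 10% dialyzed FBS; 23 nL compound pinned after 4-5 hr attachment; overnight 37C/5% CO2 before reading.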

Assay [8] is described as follows: qHTS assay to test for compound auto fluorescence at 535 nm (green) in HEK293 cells (AID 720680).
Assay [9] can be described thus: qHTS assay to test for compound auto fluorescence at 460 nm (blue) in HEK293 cell free culture (AID 720681). The method, boiled down: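 Test compounds were pinned into cell-free culture medium (DMEM with 10% FBS) and fluorescence was read directly at Ex/Em 405/460 nm. Signals were expressed as fluorescence equivalents of triamterene, with DMSO vehicle as control.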

The nature of assay [10]: qHTS assay to test for compound auto fluorescence at 535 nm (green) in HEK293 cell free culture (AID 720682). The method, boiled down:
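Cell-free medium (DMEM, 10% FBS) receives compound or DMSO by pintool. Plate read directly at Ex 485/Em 535 nm. Signal converted to fluorescein equivalency.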

A short description of assay [11]: qHTS assay to test for compound auto fluorescence at 590 nm (red) in HEK293 cell free culture (AID 720683). The method, boiled down:
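Tox21 10K library compounds were pinned into cell-free DMEM with 10% FBS and fluorescence was read at excitation 540 nm. Activity is expressed as Rose Bengal sodium equivalency.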

A short description of assay [12]: qHTS assay to test for compound auto fluorescence at 590 nm (red) in HepG2 cell free culture (AID 720684). The method, boiled down: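 Measured in medium alone (MEM containing 10% FBS) following pintool addition of compound; emission at 590 nm with 540 nm excitation, referenced to Rose Bengal sodium.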
The nature of assay [13]: qHTS assay to test for compound auto fluorescence at 460 nm (blue) in HepG2 cell free culture (AID 720685). The essentials: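 Compound (23 nL) or DMSO pinned into cell-free MEM with 10% FBS; blue fluorescence read at 405/460 nm excitation/emission, expressed as auto-fluorescence equivalency to triamterene.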
Assay [14] in a line: qHTS assay to test for compound auto fluorescence at 535 nm (green) in HepG2 cell free culture (AID 720686).
The nature of assay [15]: qHTS assay to test for compound auto fluorescence at 460 nm (blue) in HepG2 cells (AID 720687). The essentials:
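Cells (2,000/well in MEM with 10% FBS) attached overnight at 37 C, then were exposed to compound or DMSO for 1 hr at 37 C, 5% CO2. Fluorescence read at Ex/Em 405/460 nm, expressed as triamterene-equivalent signal.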

Assay [16] addresses Glucocorticoid receptor (Homo sapiens) (UniProt P04150). As to the kind of experiment: qHTS assay to identify small molecule agonists of the glucocorticoid receptor (GR) signaling pathway (AID 720691; active means well fitted activation curve with a large enough effect in the signal ratio in the repeat runs, not every such curve was filed as active; the % refers to the signal ratio). The method, boiled down: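 Agonist mode in a HeLa line carrying a GRE-controlled beta-lactamase reporter. Compounds act for 18 h at 37 C before a 2 h room-temperature FRET substrate step and fluorescence reading.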

The target is the same in assay [17]. In words: qHTS assay to identify small molecule antagonists of the glucocorticoid receptor (GR) signaling pathway (AID 720692; active means well fitted inhibition curve with a large enough effect in the signal ratio in the repeat runs, not every such curve was filed as active; the % refers to the signal ratio; further: potency means the concentration at half of the fitted maximal effect). The essentials: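 Cells plated, rested 4 h at 37 C/5% CO2; compounds in DMSO pin-transferred; dexamethasone added to 5 nM final; 18 h at 37 C; B/G FRET substrate added, 2 h room temperature; fluorescence measured.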
A short description of assay [18]: qHTS assay for small molecules that induce genotoxicity in human embryonic kidney cells expressing luciferase-tagged ATAD5 (AID 651632). Further: nearly all actives have a fitted effect of over 15% in size. The method, boiled down:
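Increased luciferase signal from ATAD5-tagged reporter cells indicates DNA-damage-driven ATAD5 induction. HEK293T cells are treated for 16 hr at 37C before detection with Amplite.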

Assay [19] can be described thus: qHTS assay for small molecule agonists of the p53 signaling pathway - cell viability (AID 651633; calls by dose curve; further: nearly all actives have a fitted effect of over 30% in size; further: potency means the concentration at half of the fitted maximal effect). The essentials: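 p53RE-bla cells, seeded at 4,000 per well and rested 5 h at 37 C/5% CO2, received compounds in DMSO for 16 h at 37 C. CellTiter-Glo was then added, and luminescence was read after 30 min at room temperature to gauge cytotoxicity.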
Assay [20] in a line: qHTS assay for small molecules that induce genotoxicity in human embryonic kidney cells expressing luciferase-tagged ATAD5 - cell viability (AID 651634; calls by dose curve; further: nearly all actives have a fitted effect of over 25% in size). The method, boiled down:
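Cytotoxicity counterscreen in HEK293T cells bearing an ATAD5-luciferase reporter: live-cell protease activity measured by CellTiter-Fluor fluorescence after 15.5 hr compound exposure.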

Chain of Glucocorticoid receptor (Homo sapiens) (P04150 whole entry, looked up): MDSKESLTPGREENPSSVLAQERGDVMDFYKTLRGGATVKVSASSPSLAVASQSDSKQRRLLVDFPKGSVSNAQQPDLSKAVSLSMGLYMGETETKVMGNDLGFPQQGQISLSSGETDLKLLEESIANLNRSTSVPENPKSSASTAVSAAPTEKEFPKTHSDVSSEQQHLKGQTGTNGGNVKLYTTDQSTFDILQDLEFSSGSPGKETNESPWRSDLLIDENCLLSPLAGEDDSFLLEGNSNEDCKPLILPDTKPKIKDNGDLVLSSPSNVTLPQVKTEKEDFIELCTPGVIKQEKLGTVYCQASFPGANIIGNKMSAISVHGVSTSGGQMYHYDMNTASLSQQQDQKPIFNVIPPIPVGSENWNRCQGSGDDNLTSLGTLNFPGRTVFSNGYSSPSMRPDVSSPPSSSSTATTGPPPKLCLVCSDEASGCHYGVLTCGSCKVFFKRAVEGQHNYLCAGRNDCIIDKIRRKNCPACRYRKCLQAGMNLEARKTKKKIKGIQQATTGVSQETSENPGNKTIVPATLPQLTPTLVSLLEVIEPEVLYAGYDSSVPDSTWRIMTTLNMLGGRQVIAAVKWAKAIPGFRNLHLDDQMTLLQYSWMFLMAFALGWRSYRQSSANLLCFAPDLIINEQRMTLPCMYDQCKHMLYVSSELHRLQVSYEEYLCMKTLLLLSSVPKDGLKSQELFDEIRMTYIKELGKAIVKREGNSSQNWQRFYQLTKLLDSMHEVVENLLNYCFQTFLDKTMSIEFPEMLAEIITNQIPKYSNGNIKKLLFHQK

For the molecule `CC(C)(C)NC(=O)[C@@H]1CN(Cc2cccnc2)CCN1C[C@@H](O)C[C@@H](Cc1ccccc1)C(=O)N[C@H]1c2ccccc2C[C@H]1O`, the Potency entry in [1], in assay [5], in [6], in [8], in [9] and in assay [10] was “inactive” throughout. The Potency result in assay [13], in [14], in assay [15], in assay [16] and in assay [17] was “inactive” each time. Also, the Potency in assay [2] is 13.3 µM (active) and inactive; in assay [3], 7.5 µM (active). Moreover, the result in [4], in assay [7], in assay [11] and in [12] was inactive.
In the case of `CCC(C)(Oc1ccc(C2(c3ccc(OC(C)(CC)C(=O)O)cc3)CCCCC2)cc1)C(=O)O` (stereo not drawn), the Potency result in [18], in assay [19], in assay [20], in [2], in assay [3] and in assay [5] was “inactive” throughout. In addition, the Potency result in [6], in [8], in [9], in [10], in assay [13] and in assay [14] was “inactive” each time. Further, the Potency entry in [15], in assay [16] and in [17] was “inactive” throughout. The molecule was called inactive in [4], in assay [7], in assay [11] and in assay [12].
As to `CNCCC(Oc1ccc(C(F)(F)F)cc1)c1ccccc1` (stereo not drawn), the Potency in [1] is 53.8 µM (active); in assay [19], 60.3 µM (active). Also, the Potency result in assay [20], in [5], in assay [8], in assay [9], in [10] and in assay [14] was “inactive” in each case. For the same molecule, the Potency entry in assay [15], in assay [16] and in assay [17] was “inactive” throughout. Besides, the call in [4], in [11] and in [12] was inactive.
As to `CCc1cc(C(C)(C)C)c(O)c(C(C)(C)C)c1`, the Potency result in assay [18], in [2], in assay [5], in assay [6], in [8] and in assay [9] was “inactive” each time. Also, the Potency entry in assay [10], in [14], in assay [15], in [16] and in [17] was “inactive” in each case. For the same molecule, the Potency was 15.5 µM (active) and inactive in assay [19]; 15.5 µM (active) and 30.6 µM (active) in assay [3]. Besides, the outcome in [4], in [7], in [11] and in [12] was inactive.
For the molecule `CCCCCC(=O)O[C@]1(C(C)=O)CC[C@H]2[C@@H]3CCC4=CC(=O)CC[C@]4(C)[C@H]3CC[C@@]21C`, the Potency result in assay [18], in assay [20], in assay [2], in assay [5], in [6] and in [8] was “inactive” in each case. Besides, the Potency result in assay [9], in assay [10], in [13], in assay [14], in [15] and in assay [16] was “inactive” throughout. The Potency in assay [19] is 26.6 µM (active) and 54.1 µM (active); in assay [3], 11.9 µM (active) and 15.2 µM (active); in assay [17], 268 nM (active) and 194 nM (active). Further, the result in assay [4], in assay [11] and in assay [12] was inactive.
On to `CCn1c2ccccc2c2cc(N)ccc21`, for which the Potency result in assay [18], in [19], in assay [20], in [2], in assay [5] and in assay [6] was “inactive” throughout. Besides, the Potency entry in assay [8], in assay [9], in assay [10], in [13], in assay [14] and in assay [15] was “inactive” each time. Also, in assay [3], the Potency is 27 µM (active) and 24.3 µM (active) and 7.7 µM (active). In addition, the result in [4], in assay [7] and in [11] was inactive.
As to `COc1ccc(COC(C)=O)cc1`, the Potency result in assay [18], in assay [19], in assay [20], in assay [2], in assay [3] and in [5] was “inactive” throughout. Further, the Potency entry in assay [8], in [9], in assay [10], in [13], in assay [14] and in assay [15] was “inactive” each time. Further, the molecule was classed as inactive in [4], in assay [11] and in assay [12].
Regarding `NC(Cc1ccc(Cl)cc1)C(=O)O` (stereo not drawn), the Potency entry in assay [1], in [19], in assay [2], in assay [5], in assay [6] and in [8] was “inactive” each time. Further, the Potency result in assay [9], in assay [10], in [13], in assay [14], in assay [15] and in assay [16] was “inactive” throughout. In addition, in [17], the Potency result is “inactive”. Further, the result in [4], in assay [7], in [11] and in assay [12] was inactive.
On to `CCCCCCCCCCCC[N+](C)(C)C`, for which the Potency entry in assay [18], in assay [2], in assay [5], in [8], in [9] and in assay [10] was “inactive” each time. The Potency entry in [14], in assay [15] and in assay [16] was “inactive” in each case. Also, the Potency in assay [3] is 61.1 µM (active); in assay [17] it was 21.8 µM (active) and 21.9 µM (active). Moreover, the outcome in [4], in assay [7], in [11] and in assay [12] was inactive.
